About 83,000 compounds went through this panel and 20% of them were active in at least one assay; those are over-represented in the sample as a whole.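 Each cell line was grown in a 96-well plate and treated with one concentration of compound for 48 hours. Values below 10 were considered active.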 Activity calls are given as the source filed them.

The first test concerns OVCAR-8 ovarian. As to the kind of experiment: NCI-60 one-dose screen, 48 h (100 = growth as untreated, 0 = no growth, -100 = all killed). The note with it: 10 µM unless noted.
In the case of `CC1(C)CC(=O)C2=C(C1)C(c1ccc(Cl)cc1)n1ncc(C#N)c1N2` (centres undefined), the growth was 97% (inactive).
For the compound `CCOC(=O)C1=C(CCl)N(C)C(=O)NC1c1ccc2c(c1)OCO2` (centres undefined), the growth is 44.9% (inactive).
Turning to `COc1ccc(-c2cc(C(=O)N3N=C(c4ccc(N)cc4)CC3c3ccc(Cl)cc3)c3ccccc3n2)cc1` (centres undefined), the growth is 14.2% (inactive).
For the compound `Cn1cc(-c2csc(-c3cn(C)c4ccccc34)n2)c2cnccc21`, the growth is 27.4% (inactive).
In the case of `CC(C)c1ccc2c(c1)CC[C@H]1[C@](C)(C(=O)OCC#CCN3CCCC3)CCC[C@]21C`, the growth was 89% (inactive).
For the compound `Cc1cc(=O)n(C(=S)Nc2ccc(Cl)cc2)c2cc(O)ccc12`, the growth was 101% (inactive).
Take `O=C1Nc2ccc(Cl)cc2/C1=C/c1ccc[nH]1`: the growth is 102% (inactive).
On to `COc1nc(/C=C\Nc2ccc3c(c2)OCCOCCOCCOCCO3)nc(OC)n1`, for which the growth is 108% (inactive).
Turning to `CC1=C2CC/C(C)=C/CC[C@]3(C)O[C@H]3CC/C(C)=C/[C@H]2OC1`, the growth was 95.8% (inactive).
Regarding `CCN1C(=O)N(CC)C2C1NN=c1s/c(=C\c3ccc(OC)cc3)c(=O)n12` (centres undefined), the growth is -2.81% (active).
For the compound `Cc1nn(C)c2ncnc(N/N=C/c3cccc(O)c3O)c12`, the growth was 18.2% (inactive).
For the compound `CC(C)C1C2=C(NCCN1C(=O)c1ccncc1)C(C)(C)N(Cc1ccccc1)C2=O` (centres undefined), the growth is 108% (inactive).
For `CN(C)c1ccc(C(=S)c2ccc(N(C)C)cc2)cc1`, the growth was 88.5% (inactive).
Consider `CSc1ccc(N2C(=N)C(=S)N(c3ccc(C)cc3)C2=O)cc1`, for which the growth is 96.1% (inactive).
`CCOC(=O)C/C(=N\Nc1cc(=O)[nH]c2ccc(C)cc12)C(=O)OCC`: the growth is 101% (inactive).
The same measure, in the same setting: to `Clc1ccc(Nc2ncc(Cc3cccc(Cl)c3Cl)s2)cc1` belongs 98% (inactive); to `CCOC(=O)c1nnn(-c2no[n+]([O-])c2-c2ccc(OC)cc2)c1COc1cccc2cccnc12`, 0.67% (active).
For `NC(=O)c1ccccc1OCC(=O)Nc1ccc(Cl)c(Cl)c1`, the growth is 91.9% (inactive).
Take `C=C1CC[C@@H]2C(C)(C)[C@H](O)CC[C@@]2(C)[C@@H]1COc1ccc2ccc(=O)oc2c1`: the growth is 17% (inactive).
The same measure, in the same setting: the value for `O=S(Nc1ccccc1)c1ccc(Cl)cc1` (centres undefined) was 100% (inactive); that for `COc1cccc(-c2cn3nc(-c4cn(C)c5ccccc45)sc3n2)c1` was 101% (inactive).
Turning to `COc1cc2c(cc1-c1c(C)noc1C)ncc1nc(CN3CCOCC3)n([C@H](C)COC(F)F)c12`, the growth was 46.1% (inactive).
For the compound `CN1c2ccccc2S(=O)(=O)n2c(SCC(=O)Nc3nc4ccc(F)cc4s3)nnc21`, the growth is 97.4% (inactive).
With `O=S(=O)(Nc1cc(Sc2nc3ccccc3s2)c(O)c2ccccc12)c1ccc2ccccc2c1`, the growth is 75.3% (inactive).
On the same count and under the same terms, the value for `Cn1c(C#N)ccc1-c1ccc(F)c(NC(=O)c2ccc(F)cc2)c1` was 95.4% (inactive).

In another test the test system is OVCAR-5 ovarian. The test is described as above. The note with it: 10 µM unless noted.
In the case of `CN(C)CCCNC(=O)c1cncnc1Nc1ccc2c(ccn2Cc2cccc(F)c2)c1`, the growth was 97.5% (inactive).
Same read-out and setting: the value for `CCOC(=O)/C(=C(/C)NCC(C)C)c1cc(O)c(O)c2c(C)cc(=O)[nH]c12` was 86.6% (inactive); that for `COc1ccc(Nc2ncc(C#N)c(NCCCNC(=O)C3CCC3)n2)cc1` was 79.6% (inactive).
On the same count and under the same terms, to `C=C1SC(=Nc2ccccc2Cl)N(C(=O)c2sc3ccccc3c2Cl)C1(C)C` belongs 92.4% (inactive); to `CN1CC(c2ccc(Br)cc2)C(C(=O)c2ccc(Br)cc2)C12C(=O)Nc1ccccc12` (centres undefined), 82.1% (inactive); to `CC(C)Cc1nc(Nc2ccccc2)[nH]c(=O)c1C#N`, 84.9% (inactive).
As to `CC(C)(C)c1ccc(S(=O)(=O)Oc2ccc(-c3sc4cc(OS(=O)(=O)c5ccc(C(C)(C)C)cc5)ccc4c3C(=O)c3ccc(OCCN4CCCCC4)cc3)cc2)cc1`, the growth was 99.4% (inactive).
On the same count and under the same terms, the value for `Nc1ncccc1O` was 98.7% (inactive); that for `COc1cc(C[C@H]2COc3cc(O)cc(O)c3C2=O)ccc1O` was 101% (inactive).
With `CCN(CC)C(=O)CC1=C(C)/C(=C/c2[nH]c(-c3ccc[nH]3)cc2OC)N=C1C`, the growth is 51.4% (inactive).
Same read-out and setting: the value for `COc1ccc(C2CC(c3ccccc3)=NN2C(=O)c2cc(OC)c(OC)c(OC)c2)cc1O` (centres undefined) was 60.1% (inactive); that for `C[C@@H]1CN(c2cnc(C(=O)Nc3cc(F)cc4cccnc34)cn2)C[C@H](C)N1` was 83.9% (inactive).
Consider `O=C(Nc1cc(Cl)ccc1O)c1ccccc1Nc1ccnc(C(F)(F)F)c1`, for which the growth is 68.6% (inactive).
As for `O=c1ccc2ccc(OCCN3CCCCC3)cc2o1`, the growth is 102% (inactive).
Still for that read-out and setting: to `CC1(C)CC(=O)C2=C(C1)C(c1ccc(Cl)cc1)n1ncc(C#N)c1N2` (centres undefined) belongs 103% (inactive); to `CCOC(=O)C1=C(CCl)N(C)C(=O)NC1c1ccc2c(c1)OCO2` (centres undefined), 76.9% (inactive).
As to `COc1ccc(-c2cc(C(=O)N3N=C(c4ccc(N)cc4)CC3c3ccc(Cl)cc3)c3ccccc3n2)cc1` (centres undefined), the growth is 51.6% (inactive).
On the same count and under the same terms, to `Cn1cc(-c2csc(-c3cn(C)c4ccccc34)n2)c2cnccc21` belongs 77.4% (inactive); to `CC(C)c1ccc2c(c1)CC[C@H]1[C@](C)(C(=O)OCC#CCN3CCCC3)CCC[C@]21C`, 85.8% (inactive); to `Cc1cc(=O)n(C(=S)Nc2ccc(Cl)cc2)c2cc(O)ccc12`, 101% (inactive).
Regarding `O=C1Nc2ccc(Cl)cc2/C1=C/c1ccc[nH]1`, the growth was 83.7% (inactive).
As for `COc1nc(/C=C\Nc2ccc3c(c2)OCCOCCOCCOCCO3)nc(OC)n1`, the growth was 98.3% (inactive).
As to `CC1=C2CC/C(C)=C/CC[C@]3(C)O[C@H]3CC/C(C)=C/[C@H]2OC1`, the growth is 81.3% (inactive).
On the same count and under the same terms, to `CCN1C(=O)N(CC)C2C1NN=c1s/c(=C\c3ccc(OC)cc3)c(=O)n12` (centres undefined) belongs 29.4% (inactive); to `Cc1nn(C)c2ncnc(N/N=C/c3cccc(O)c3O)c12`, 41.8% (inactive); to `CC(C)C1C2=C(NCCN1C(=O)c1ccncc1)C(C)(C)N(Cc1ccccc1)C2=O` (centres undefined), 107% (inactive).
Regarding `CN(C)c1ccc(C(=S)c2ccc(N(C)C)cc2)cc1`, the growth is 94.8% (inactive).
Same read-out and setting: the value for `CSc1ccc(N2C(=N)C(=S)N(c3ccc(C)cc3)C2=O)cc1` was 89% (inactive); that for `CCOC(=O)C/C(=N\Nc1cc(=O)[nH]c2ccc(C)cc12)C(=O)OCC` was 104% (inactive).
Consider `Clc1ccc(Nc2ncc(Cc3cccc(Cl)c3Cl)s2)cc1`, for which the growth is 85.8% (inactive).
On to `CCOC(=O)c1nnn(-c2no[n+]([O-])c2-c2ccc(OC)cc2)c1COc1cccc2cccnc12`, for which the growth was 48.6% (inactive).
Consider `NC(=O)c1ccccc1OCC(=O)Nc1ccc(Cl)c(Cl)c1`, for which the growth was 119% (inactive).
For the compound `C=C1CC[C@@H]2C(C)(C)[C@H](O)CC[C@@]2(C)[C@@H]1COc1ccc2ccc(=O)oc2c1`, the growth was 109% (inactive).
The same measure, in the same setting: the value for `O=S(Nc1ccccc1)c1ccc(Cl)cc1` (centres undefined) was 109% (inactive).
`COc1cccc(-c2cn3nc(-c4cn(C)c5ccccc45)sc3n2)c1`: the growth was 91.4% (inactive).
The same measure, in the same setting: the value for `COc1cc2c(cc1-c1c(C)noc1C)ncc1nc(CN3CCOCC3)n([C@H](C)COC(F)F)c12` was 68.2% (inactive); that for `CN1c2ccccc2S(=O)(=O)n2c(SCC(=O)Nc3nc4ccc(F)cc4s3)nnc21` was 113% (inactive).
In the case of `O=S(=O)(Nc1cc(Sc2nc3ccccc3s2)c(O)c2ccccc12)c1ccc2ccccc2c1`, the growth is 111% (inactive).
For the compound `Cn1c(C#N)ccc1-c1ccc(F)c(NC(=O)c2ccc(F)cc2)c1`, the growth is 85.4% (inactive).

The record behind these values is PubChem BioAssay (NCI).
